The list is a sample of the results.
aSyn 5UTR act – Activators via SNCA 5'UTR binding, MLPCN; activity score, % (tested at 7.5 µM), hits read low; 7.1% of 300,000 active; alpha-synuclein 5'UTR reporter, activators screen; in the data active means activity score below about -60%
Numbers stand for hits; . = inactive.

SMILES | aSyn 5UTR act
O=C(NC1CCCCCCC1)c1ccc(F)cc1 | -197
Cc1ccc(-c2nnn(CCC(=O)NC(C)(C)C)n2)cc1 | -80
O=C(O)c1cc(N/N=C/c2ccc3c(c2)OCO3)ccc1Cl | -72.6
N/C(=N\OC(=O)c1ccc2ccccc2c1)c1ccccc1Cl | -140
C/C(=N\NC(=O)c1ccc(F)cc1)c1ccccn1 | -93
N/C(=N\OC(=O)CCC1CCCC1)c1ccccn1 | -133
CC(C)(C)C1CCc2c(C(=O)N/N=C/c3cccs3)csc2C1 (centres undefined) | -97.2
O=C(COc1ccc(C(=O)c2ccccc2)cc1)NCc1ccc(F)cc1 | .
COc1ccc(/C=N/c2c(-c3ccco3)nc3ccccn23)cc1OC | -64
CC1=NN(C(N)=S)C(=O)C1N=Nc1ccc(F)cc1 (centres undefined) | -89
Cc1ccc(C2CCN(C(=O)Nc3ccc(F)cc3)C2)cc1 (centres undefined) | -125.2
Nc1ccc2oc(-c3cccc4ccccc34)nc2c1 | .
COc1ccc2cc3cc(C(=O)NCCN4CCc5ccccc5C4)sc3nc2c1 | -209.1
COc1ccccc1OCCCCOc1ccccc1F | -70.5
Cc1ccc(-c2cc3nc(-c4ccccc4)cc(N)n3n2)cc1 | -236.3
O=C(Cc1ccccc1)Nc1nc2ccccc2s1 | -102.2
Cc1c(C(=O)Nc2cccc(F)c2)cnn1-c1ccccc1 | -212
CCC(=O)NC(c1cccs1)c1ccc2cccnc2c1O (centres undefined) | .
Cc1cc(C2=NNC(=Nc3ccccc3)SC2)c(C)n1C | -80
O=C(O)c1cccc2c1-c1ccccc1/C2=N\Nc1ccccc1 | -83
Cc1cc(N2CCN(C)CC2)nc2ccc(NC(=O)c3ccccc3F)cc12 | -123.0
CCCCNc1c(-c2ccc(-c3cccc(Cl)c3)cc2)nc2ccccn12 | -105
Nc1ccc(C#Cc2ccc3sc4ccccc4c(=O)c3c2)cc1 | -190
COc1ccccc1C(=O)Nc1cccc(NC(=O)c2ccccc2OC)n1 | -112
COc1cccc(/C=N/Nc2nc3ccccc3[nH]2)c1OC | -106.2
SMILES | aSyn 5UTR act
Cc1cccc(NC(=O)c2cc(-c3cc(C)ccc3O)n[nH]2)c1 | -227
CCn1c(C)c(/C=N/Nc2nc3ccccc3s2)c2ccccc21 | -169.9
Cc1cc(C)n2nc(C(=O)Nc3ccc4c(c3)OCO4)nc2n1 | -112.9
Nc1ccc(C(=O)OCC(=O)N2CCOCC2)cc1[N+](=O)[O-] | -71
Cc1ccccc1NC(=O)c1onc2c1CCCC2 | -131
O=C(Nc1ccc(Br)cc1)c1cc2ccccn2n1 | -116.8
Cc1ccc(Nc2nc(-c3ccncc3)cs2)cc1 | -331.1
Cc1cccc(-n2ncc3c(NCc4ccccn4)ncnc32)c1 | -113
Cc1csc(NC(=O)c2cc3c(s2)-c2ccccc2OC3)n1 | -211
Cc1cccc(/C=N/c2sc3c(c2C#N)CCN(Cc2ccccc2)C3)c1O | -74
COc1nc(NCCO)nc(Nc2ccccc2F)n1 | -97
CN1C(=O)C2(Oc3ccccc3C3CC(c4ccccc4)=NN32)c2ccccc21 (centres undefined) | -164
O=C(Cc1ccccc1)NC(=S)Nc1ccc2oc(-c3ccccc3)nc2c1 | -106
Cc1ccc2nc(N(CCN(C)C)C(=O)c3cc(Cl)sc3Cl)sc2c1 | -133
CCOc1ccc(C(=O)Nc2nnn(CC)n2)cc1 | -86.0
COc1ccc(OCC(=O)Nc2cccc(NC(=O)COc3ccc(OC)cc3)n2)cc1 | -135.6
O=C(Nc1ccc(-c2nc3c(ccc4ccccc43)o2)cc1)c1ccco1 | -164.8
COc1ccc(OCc2cc(C(=O)N(C)CC3CCCCO3)no2)c(Cl)c1 (centres undefined) | -71
COc1cc2c(O)c3c(c(-c4ccc5c(c4)OCO5)c2cc1OC)C(=O)OC3 | .
CN(c1ccc(C(=O)NCCSCc2ccco2)cc1)S(C)(=O)=O | -76
CCc1ccc(Nc2cc(=O)n(C3CCCCC3)c(=O)[nH]2)cc1 | -78.7
O=C(N/N=C/c1cccs1)c1c[nH]c2ccccc12 | -158
c1cncc(-c2noc(-c3cccc4ccccc34)n2)c1 | -225
Cc1ccccc1NC(=O)c1cc2ccccc2o1 | -171.5
CC[C@H]1OC(=O)C[C@@H](O)[C@H](C)[C@@H](O[C@@H]2O[C@H](C)C[C@H](N(C)C)[C@H]2O)[C@@H](CC=O)C[C@@H](C)C(=O)C=C[C@]2(C)O[C@H]2[C@@H]1C | -146.9
SMILES | aSyn 5UTR act
CCCn1c(CNc2ccccc2O)nc2ccccc21 | -84
CS(=O)(=O)Nc1ccc(C2=NN(S(C)(=O)=O)C(c3ccc4c(c3)OCO4)C2)cc1 (centres undefined) | -207.0
O=C(c1ccccc1)N1CCN(c2ncnc3c(-c4ccccc4)nsc23)CC1 | -125.0
COc1ccc(-c2noc(CN(C)Cc3ccccc3)n2)c(OC)c1OC | -68
COC(=O)c1ccccc1NC(=O)c1ccc(-c2ccccc2F)o1 | -129
Cc1nnc(SCc2cccc3ccccc23)s1 | -89.8
COc1ccc2c(=O)c(-c3ccccc3)coc2c1 | -64.8
O=C(N/N=C1\CCCc2ccccc21)c1ccccc1Cl | -132.5
COc1ccc(-c2cn3ccc4ccccc4c3n2)cc1 | -102.6
CC1Oc2ccccc2C=C1/C=N/NC(=O)c1ccccc1 (centres undefined) | -159.1
COc1cccc(C2Nc3ccccc3C(=O)N2Cc2ccccc2)c1 (centres undefined) | .

Compound activity (PubChem BioAssay)
